Data from PubChem BioAssay (NCI).
Where “and” joins values, the source holds several entries; their conditions need not be identical. Equal entries are not always repeated. This is part of a sample that, as a whole, favours compounds with a hit. Of some 83,000 tested, about 20% had one in any assay.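 Interpretation: 100, growth as untreated; towards 0, rising growth inhibition; 0, no net growth; 0 to -100, cell death. Compounds scoring below 10 were considered active.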 Calls of active or inactive are those of the source.

What follows are compounds tested on MDA-MB-468 breast (assay: NCI-60 one-dose screen, 48 h (100 = growth as untreated, 0 = no growth, -100 = all killed)). Details: 10 µM unless noted.

Structure (SMILES) | growth
Nc1cccc(-c2nc3sccn3c2-c2ccnc(NCCCNS(=O)(=O)c3cccc4ccccc34)n2)c1 | 18.2% (inactive)
COc1cc(NCCCCCCCNC(C)C)c2nccc(C)c2c1 | 9.01% (active) and 13.7% (inactive)
O=C1c2c(c3c4cccnc4[nH]c3c3ccc4ccccc4c23)C(=O)N1CCO | 57.6% (inactive)
O=C(/C=C/C12c3ccccc3C(c3ccccc31)C1C(=O)NC(=O)C12)c1ccncc1 (stereo not given) | 6.35% (active)
CCOC(=O)C(O)C(O)(c1ccccc1)c1ccccc1 (stereo not given) | 115% (inactive)
COc1cc(NCCCCCNC(C)(C)C)c2ncccc2c1 | -6.36% (active)
CCN(CC)c1ccc(C(O)C2=CC(=O)c3ccccc3C2=O)cc1 (stereo not given) | -53% (active)
Cc1cc(N)c2cc(NC(=O)/C=C\c3ccccc3Cl)ccc2n1 | -81.1% (active)
COc1cc(/C=C2\CN(S(=O)(=O)c3ccc(C)cc3)C/C(=C\c3cc(CN4CCCC4)c(O)c(OC)c3)C2=O)cc(CN2CCCC2)c1O | -11.9% (active)
Cc1cc(C2(c3ccc(O)c(C)c3)OS(=O)(=O)c3ccccc32)ccc1O | 98.9% (inactive)
Cc1ccccc1NC(=O)c1cc2ccccc2cc1O | 79.5% (inactive)
O=C1C=CC(=O)N1C1c2ccccc2-c2ccccc21 | 66.9% (inactive)
Clc1ccc2c(NC3CCC(N4CCOCC4)CC3)ccnc2c1 (stereo not given) | 9.58% (active)
C1=C(Cc2ccccc2)n2cnc3ncnc(c32)S1 | -11.8% (active)
Cc1cc(Cl)nc(N2CCN(CCNc3ccnc4cc(Cl)ccc34)CC2)n1 | 4.38% (active)
Cc1nc2sc(C(=O)Nc3cccc(Br)c3)c(N)c2cc1C(O)c1ccccc1 (stereo not given) | 11.9% (inactive)
Brc1ccc(C2CC(c3cccc(Nc4ccncc4)c3)=NN2c2ccccc2)cc1 (stereo not given) | 78.2% (inactive)
CCCn1nc(C(=O)N(C)Cc2ccccc2)c2c1CCC(N1CCc3ccccc31)C2 (stereo not given) | 92.8% (inactive)
Nc1n[nH]c2cccc(C#Cc3cccc(NC(=O)c4ccc(N5CCOCC5)c(C(F)(F)F)c4)c3)c12 | 21.8% (inactive)
COc1ccc(N)c(S)c1 | 97.3% (inactive)

Structure (SMILES) | growth
CC12O[C@H](C[C@@H](OC(=O)CCC(=O)O)[C@H]1O)n1c3ccccc3c3c4c(c5c6ccccc6n2c5c31)C(=O)NC4=O | 25.9% (inactive)
CCC(C)CC(C)C(=O)c1c(O)ccn(OC)c1=O (stereo not given) | 69.4% (inactive)
CC(=O)C1=C(C)NC(SCc2nnc(-c3ccc(C)cc3)o2)=NC1c1ccc(F)cc1 (stereo not given) | 93.4% (inactive)
COc1ccc([N+](=O)[O-])c(S(=O)(=O)c2ccc(Cl)cc2)n1 | 52% (inactive)
CNC(=O)c1cc(Oc2ccc(NC(=O)Nc3cc(C(C)(C)C)nn3-c3ccc4ncccc4c3)c(F)c2)ccn1 | -61.8% (active)
O=c1[nH]c(=O)n(C2OC(CO)C(O)C2O)cc1I (stereo not given) | 102% (inactive) and 123% (inactive)
Nc1ncc(-c2ccc3ncnc(Nc4cccc(Cl)c4F)c3c2)cn1 | -5.52% (active)
O=[N+]([O-])c1cc[n+]([O-])cc1 | 98.1% (inactive)
CCCCOc1cc(C(=O)NCCN(CC)CC)c2ccccc2n1 | 81.3% (inactive) and 94.3% (inactive)
CCN(CC)CCN1C(=O)c2c(c3c4ccccc4[nH]c3c3ccc4ccccc4c23)C1=O | 79.5% (inactive)
COc1ccc(C(=O)N2NC(=O)/C(=C/c3ccc(F)cc3)N=C2c2ccccc2)cc1 | 90.6% (inactive)
N#CC(=C1SCS1)[N+](=O)[O-] | -4.62% (active)
N#Cc1ccc(-c2ccc(-c3cccs3)o2)cc1F | 6.91% (active)
COC(=O)C(N)CC(C)C (stereo not given) | 98% (inactive)
CC1=CC(=O)OC1C/C=C(\C)CCC1[C@@]2(C)CCC[C@@](C)(C(=O)O)C2CC[C@@]1(C)O (stereo not given in full) | 102% (inactive)
N#CC1=C(N)Oc2c(ccc3ccccc23)C1c1ccc([N+](=O)[O-])cc1 (stereo not given) | 90% (inactive)
C/C(C=O)=C\c1ccc2c(c1)OCO2 | 94.8% (inactive)
S=c1cc(S)c2cc(Br)ccc2[nH]1 | 104% (inactive)
Cc1cc(Cl)c2c(Cl)ccc(Cl)c2n1 | 105% (inactive)
Cc1nn(-c2ccccc2)c2c1oc(=O)c1cc(Cl)ccc12 | 98.7% (inactive)
